This passage reports Percent Effect results from ChEMBL document CHEMBL3988442, “University of Dundee, Small-Polar-MMV Screening Library” (2021).

What all share (parameters): scale not given: direction of the effect not stated beside the values
Test [1] addresses Protein translocase subunit SecA (Escherichia coli (strain K12)) (UniProt P10408). Description: Assay to Identify E. coli SecA ATPase Inhibitors. It is filed as functional. To be noted: 30 µM.
Test [2] deals with T1, Ubiquitin-activating enzyme e1, putative (Leishmania donovani (strain BPK282A1)) (UniProt E9BSI1).
T1 sequence (whole entry): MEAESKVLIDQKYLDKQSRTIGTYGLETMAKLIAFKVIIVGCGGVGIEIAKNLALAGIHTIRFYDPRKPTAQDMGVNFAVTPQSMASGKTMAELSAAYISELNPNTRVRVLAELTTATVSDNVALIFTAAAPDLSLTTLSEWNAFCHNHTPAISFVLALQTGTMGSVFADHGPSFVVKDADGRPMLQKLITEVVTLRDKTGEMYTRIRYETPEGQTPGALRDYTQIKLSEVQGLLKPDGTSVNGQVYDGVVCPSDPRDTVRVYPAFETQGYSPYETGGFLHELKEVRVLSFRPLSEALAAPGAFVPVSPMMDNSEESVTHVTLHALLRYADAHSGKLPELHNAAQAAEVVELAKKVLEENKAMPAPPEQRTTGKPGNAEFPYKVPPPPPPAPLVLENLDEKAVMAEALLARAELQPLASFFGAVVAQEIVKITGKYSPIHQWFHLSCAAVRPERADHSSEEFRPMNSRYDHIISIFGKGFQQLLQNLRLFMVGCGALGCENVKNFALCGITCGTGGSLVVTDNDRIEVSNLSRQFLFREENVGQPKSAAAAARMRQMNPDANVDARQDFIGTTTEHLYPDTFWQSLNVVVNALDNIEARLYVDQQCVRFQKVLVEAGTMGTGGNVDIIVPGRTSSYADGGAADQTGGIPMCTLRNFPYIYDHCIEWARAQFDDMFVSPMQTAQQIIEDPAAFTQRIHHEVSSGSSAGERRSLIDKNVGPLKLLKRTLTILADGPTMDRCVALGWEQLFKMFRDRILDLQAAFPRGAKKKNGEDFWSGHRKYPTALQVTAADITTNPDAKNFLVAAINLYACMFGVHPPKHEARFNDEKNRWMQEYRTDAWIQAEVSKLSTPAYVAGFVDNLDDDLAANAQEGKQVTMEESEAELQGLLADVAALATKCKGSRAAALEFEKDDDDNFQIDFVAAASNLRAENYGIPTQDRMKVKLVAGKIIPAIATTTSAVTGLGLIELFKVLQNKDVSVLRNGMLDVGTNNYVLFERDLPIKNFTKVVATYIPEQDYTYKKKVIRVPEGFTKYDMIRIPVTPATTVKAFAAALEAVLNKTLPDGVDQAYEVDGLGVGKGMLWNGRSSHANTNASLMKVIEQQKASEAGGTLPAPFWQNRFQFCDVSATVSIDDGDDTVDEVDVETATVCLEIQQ
Briefly: Leishmania donovani Ubiquitin Activating Enzyme (LdE1). It is filed as functional. To be noted: 30 µM.

For test [3], the target named is AMP-activated protein kinase, AMPK (Homo sapiens) (UniProt P54646+O43741+P54619+Q9UGJ0+Q9Y478+Q13131+Q9UGI9). Description: AMP-dependent Kinase enzyme assay. An in vitro enzyme assay that detects ADP turnover that is directly proportional to AMPK activity. This uses naive AMPK that is activated during the assay with MK-8722. It counts as functional. As to conditions: 30 µM.

For test [4], the target named is Sialic acid-binding Ig-like lectin 9 (Homo sapiens) (UniProt Q9Y336). Briefly: Hs-Siglec9 ALPHAscreen SOP 20170721. To be noted: 10 µM. In general terms: Bead proximity is the source of the signal in Alpha formats.
The test system of the next test is Trypanosoma cruzi. Briefly: Trypanosoma cruzi phosphomannomutase and mannose-1-phosphate guanylyltransferase assay. It counts as functional. To be noted: 10 µM.
For test [5], the target named is T2, Arginase-2, mitochondrial (Homo sapiens) (UniProt P78540).
T2 sequence (whole entry): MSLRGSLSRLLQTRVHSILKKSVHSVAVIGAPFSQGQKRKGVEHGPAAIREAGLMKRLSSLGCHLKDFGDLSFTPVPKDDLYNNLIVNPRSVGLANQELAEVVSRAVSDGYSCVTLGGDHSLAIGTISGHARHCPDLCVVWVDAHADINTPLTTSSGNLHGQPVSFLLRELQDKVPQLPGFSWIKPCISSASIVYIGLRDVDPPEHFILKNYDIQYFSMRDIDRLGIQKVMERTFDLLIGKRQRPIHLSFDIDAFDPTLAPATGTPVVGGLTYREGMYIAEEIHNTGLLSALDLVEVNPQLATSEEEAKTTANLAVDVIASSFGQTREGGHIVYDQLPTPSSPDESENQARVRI
Description: in vitro enzyme assay to detect the production of urea directly proportional to the activity of Arginase II. Note: in the data most compounds retested in dose-response had high values. It counts as functional. As to conditions: 33.3 µM.

For test [6], the target named is T3, Proteasome subunit beta (Trypanosoma cruzi) (UniProt O96673).
T3 sequence (whole entry): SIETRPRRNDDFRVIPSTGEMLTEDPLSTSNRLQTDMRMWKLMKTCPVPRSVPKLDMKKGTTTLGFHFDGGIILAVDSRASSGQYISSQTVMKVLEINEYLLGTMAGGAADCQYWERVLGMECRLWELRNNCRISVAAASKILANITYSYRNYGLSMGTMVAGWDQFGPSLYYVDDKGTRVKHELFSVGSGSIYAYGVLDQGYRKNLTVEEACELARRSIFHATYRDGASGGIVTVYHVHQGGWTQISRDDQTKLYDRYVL
Description: Trypanosoma cruzi proteasome chymotrypsin-like activity (TcProtChymo) assay. Note: in the data most compounds retested in dose-response had high values. It counts as functional. As to conditions: 9.37 µM.

For a further test, the species on record is Homo sapiens. Briefly: To identify inhibition of the IFN signalling (Jak-Stat) pathway via expression of an eGFP reporter gene under the control of an IFN-stimulated response element (ISRE) containing MxA promoter. It is filed as functional. To be noted: 30 µM.
In test [7] the target is T4, Tyrosyl-tRNA synthetase, putative (Trypanosoma cruzi (strain CL Brener)) (UniProt Q4DSP6).
T4 sequence (whole entry): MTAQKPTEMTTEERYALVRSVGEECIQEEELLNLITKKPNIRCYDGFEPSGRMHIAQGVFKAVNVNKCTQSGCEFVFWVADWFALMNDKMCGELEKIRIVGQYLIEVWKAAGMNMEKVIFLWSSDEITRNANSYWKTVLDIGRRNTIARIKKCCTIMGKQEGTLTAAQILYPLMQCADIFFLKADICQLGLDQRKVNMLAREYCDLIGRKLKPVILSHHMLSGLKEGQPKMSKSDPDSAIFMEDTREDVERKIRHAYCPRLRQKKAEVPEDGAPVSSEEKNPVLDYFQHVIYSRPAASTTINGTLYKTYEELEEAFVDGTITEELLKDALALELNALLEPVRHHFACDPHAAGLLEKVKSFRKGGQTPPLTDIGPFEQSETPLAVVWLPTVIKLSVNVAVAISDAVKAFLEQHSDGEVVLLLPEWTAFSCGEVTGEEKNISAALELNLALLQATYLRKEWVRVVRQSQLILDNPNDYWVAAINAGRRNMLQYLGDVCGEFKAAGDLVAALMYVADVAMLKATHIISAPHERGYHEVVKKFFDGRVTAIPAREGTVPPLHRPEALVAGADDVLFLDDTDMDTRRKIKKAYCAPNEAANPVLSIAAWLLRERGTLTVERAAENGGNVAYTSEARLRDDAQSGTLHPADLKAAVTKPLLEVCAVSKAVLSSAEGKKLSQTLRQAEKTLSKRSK
Briefly: Trypanosoma cruzi tyrosyl tRNA synthetase (TcYRS) _High Tyrosine SOP. Note: in the data most compounds retested in dose-response had high values. It counts as functional. To be noted: 30 µM.

In test [8] the target is T4, Tyrosyl-tRNA synthetase, putative (Trypanosoma cruzi (strain CL Brener)). Briefly: Trypanosoma cruzi tyrosyl tRNA synthetase (TcYRS) SOP. As to conditions: 30 µM. It counts as functional.
Test [9] deals with Chromo domain-containing protein 1 (Saccharomyces cerevisiae (strain ATCC 204508 / S288c) (Baker's yeast)) (UniProt P32657). Description: ScCHD-1 Enzyme Inhibition Assay. Note: in the data most compounds retested in dose-response had high values. As to conditions: 30 µM. It is filed as functional.

For some assays here: Results with a measured potency or affinity are listed apart.

Sequence of Sialic acid-binding Ig-like lectin 9 (Homo sapiens) (Q9Y336 whole entry): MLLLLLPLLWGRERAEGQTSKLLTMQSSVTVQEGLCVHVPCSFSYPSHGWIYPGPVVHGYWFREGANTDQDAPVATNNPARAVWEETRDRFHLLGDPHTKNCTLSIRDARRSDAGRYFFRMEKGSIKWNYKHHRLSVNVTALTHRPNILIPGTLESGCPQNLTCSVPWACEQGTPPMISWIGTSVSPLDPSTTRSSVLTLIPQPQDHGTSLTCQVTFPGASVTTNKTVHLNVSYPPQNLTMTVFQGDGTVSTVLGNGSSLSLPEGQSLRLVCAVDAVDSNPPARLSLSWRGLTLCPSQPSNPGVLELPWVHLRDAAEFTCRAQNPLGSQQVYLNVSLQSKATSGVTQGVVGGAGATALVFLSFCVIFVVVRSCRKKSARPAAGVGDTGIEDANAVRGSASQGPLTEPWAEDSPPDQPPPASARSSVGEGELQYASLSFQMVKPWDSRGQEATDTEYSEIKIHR
Sequence of Chromo domain-containing protein 1 (Saccharomyces cerevisiae (strain ATCC 204508 / S288c) (Baker's yeast)) (P32657 whole entry, the tested form may be a part): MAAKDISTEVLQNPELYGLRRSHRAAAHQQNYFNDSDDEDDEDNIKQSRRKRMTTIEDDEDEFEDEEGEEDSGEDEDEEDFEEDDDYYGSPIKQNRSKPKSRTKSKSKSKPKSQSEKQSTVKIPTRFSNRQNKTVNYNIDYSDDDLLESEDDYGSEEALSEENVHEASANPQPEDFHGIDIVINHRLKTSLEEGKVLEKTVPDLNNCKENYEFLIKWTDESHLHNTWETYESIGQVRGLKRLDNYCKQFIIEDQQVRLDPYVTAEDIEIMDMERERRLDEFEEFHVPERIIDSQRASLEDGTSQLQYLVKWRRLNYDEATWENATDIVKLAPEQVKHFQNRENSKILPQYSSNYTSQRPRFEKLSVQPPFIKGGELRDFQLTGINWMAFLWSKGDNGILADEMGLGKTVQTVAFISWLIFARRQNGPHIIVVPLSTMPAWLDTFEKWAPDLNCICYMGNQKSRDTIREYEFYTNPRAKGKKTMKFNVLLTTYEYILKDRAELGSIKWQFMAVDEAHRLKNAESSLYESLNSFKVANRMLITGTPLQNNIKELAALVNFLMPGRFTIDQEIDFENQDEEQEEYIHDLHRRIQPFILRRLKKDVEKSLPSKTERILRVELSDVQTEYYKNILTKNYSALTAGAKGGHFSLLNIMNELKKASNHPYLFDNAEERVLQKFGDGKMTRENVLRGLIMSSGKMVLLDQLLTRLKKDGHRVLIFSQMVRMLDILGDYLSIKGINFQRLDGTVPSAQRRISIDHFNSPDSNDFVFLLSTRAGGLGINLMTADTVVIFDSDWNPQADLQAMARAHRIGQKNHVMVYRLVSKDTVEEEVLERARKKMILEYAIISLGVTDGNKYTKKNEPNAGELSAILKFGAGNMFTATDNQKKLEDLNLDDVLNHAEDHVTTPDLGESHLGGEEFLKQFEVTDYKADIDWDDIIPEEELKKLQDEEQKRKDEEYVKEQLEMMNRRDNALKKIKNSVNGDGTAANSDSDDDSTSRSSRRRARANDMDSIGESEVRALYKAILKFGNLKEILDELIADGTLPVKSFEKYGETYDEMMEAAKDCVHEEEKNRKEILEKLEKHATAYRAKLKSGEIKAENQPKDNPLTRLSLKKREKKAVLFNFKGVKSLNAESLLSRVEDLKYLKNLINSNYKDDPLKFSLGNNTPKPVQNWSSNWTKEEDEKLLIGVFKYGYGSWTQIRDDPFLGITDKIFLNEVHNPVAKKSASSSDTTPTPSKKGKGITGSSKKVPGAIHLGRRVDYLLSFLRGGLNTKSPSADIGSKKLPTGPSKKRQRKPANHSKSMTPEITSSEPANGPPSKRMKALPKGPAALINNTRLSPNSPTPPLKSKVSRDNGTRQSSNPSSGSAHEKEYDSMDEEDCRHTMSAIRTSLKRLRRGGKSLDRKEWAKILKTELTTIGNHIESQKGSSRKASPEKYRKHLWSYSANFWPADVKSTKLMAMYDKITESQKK
Sequence of Protein translocase subunit SecA (Escherichia coli (strain K12)) (P10408 whole entry): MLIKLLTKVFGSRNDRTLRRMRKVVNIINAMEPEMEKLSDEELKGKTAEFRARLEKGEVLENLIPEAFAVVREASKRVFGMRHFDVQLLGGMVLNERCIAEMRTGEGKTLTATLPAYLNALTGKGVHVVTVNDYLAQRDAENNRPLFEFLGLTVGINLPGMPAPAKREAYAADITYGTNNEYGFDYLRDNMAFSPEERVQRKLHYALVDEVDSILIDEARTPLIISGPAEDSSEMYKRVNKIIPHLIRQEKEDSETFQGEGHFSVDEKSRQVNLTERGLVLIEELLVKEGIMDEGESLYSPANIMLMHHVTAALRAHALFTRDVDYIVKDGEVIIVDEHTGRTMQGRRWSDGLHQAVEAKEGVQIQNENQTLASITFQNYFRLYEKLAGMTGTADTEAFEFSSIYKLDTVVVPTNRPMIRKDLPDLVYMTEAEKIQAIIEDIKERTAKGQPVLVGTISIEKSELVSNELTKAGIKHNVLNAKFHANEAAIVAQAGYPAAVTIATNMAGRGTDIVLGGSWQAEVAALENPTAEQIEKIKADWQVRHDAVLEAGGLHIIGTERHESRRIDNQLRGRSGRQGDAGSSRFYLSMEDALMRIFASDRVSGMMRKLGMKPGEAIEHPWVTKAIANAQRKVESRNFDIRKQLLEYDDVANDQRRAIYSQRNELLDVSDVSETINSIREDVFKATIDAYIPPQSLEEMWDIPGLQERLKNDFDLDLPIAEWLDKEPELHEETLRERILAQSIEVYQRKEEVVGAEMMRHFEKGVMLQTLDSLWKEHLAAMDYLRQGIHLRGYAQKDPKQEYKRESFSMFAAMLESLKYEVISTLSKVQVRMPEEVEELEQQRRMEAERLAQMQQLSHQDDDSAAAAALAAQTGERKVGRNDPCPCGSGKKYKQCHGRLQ

With `Cc1cnc2n(c1=O)CC(C(=O)Nc1ccccc1Cl)CS2` (stereo not given), the Percent Effect in test [1] is -2.2%; in test [2], -2.74%; in test [3] it was -2.72%; in test [4], 0.622%; in the test with Trypanosoma cruzi, -2.94%; in test [5], -1.36%. For the same molecule, the Percent Effect in test [6] is 5.68%; in the test listed under Homo sapiens, -7.02%; in test [7], 1.07%; in test [8] it was 0%; in test [9] it was -1.89%.

Consider `Cc1cccnc1NCCNC(=O)[C@H]1CNC[C@@H](C(=O)N2CCCC2)C1`, for which the Percent Effect was -3.94% in [1]; 2.74% in test [2]; -3.43% in [3]; 8.93% in test [4]; 2.38% in the test on Trypanosoma cruzi; 0% in test [5]. Moreover, the Percent Effect in test [6] is 10.5%; in the test listed under Homo sapiens, -27.6%; in [7], 5.21%; in test [8], 13.6%; in [9], -4.52%.

In the case of `COCc1nc(N(C)C)ncc1C(=O)Nc1ccn(C)n1`, the Percent Effect in test [1] is -6.73%; in [2], 12%; in test [3] it was -5.52%; in test [4], 4.28%; with Trypanosoma cruzi, 1.38%; in test [5], -7.22%. For the same molecule, the Percent Effect in [6] is 5.36%; in the test filed under Homo sapiens, 0.526%; in test [7] it was 4.23%; in [8], 10.3%; in [9], -10.2%.

Consider `COC(=O)c1ccoc1COC(=O)CCc1ccc(OC)c(OC)c1`, for which the Percent Effect in test [1] is -0.0167%; in test [2], -5.26%; in test [3], 11.1%; in test [4] it was 1.57%; with Trypanosoma cruzi, -3.99%; in [5], 0%. Besides, the Percent Effect is 13.7% in test [6]; -9.69% in the test filed under Homo sapiens; 0% in [7]; -20.8% in [8]; 1.64% in test [9].

For `Cc1ccc(CNC2CCCc3c2cnn3C)s1` (stereo not given), the Percent Effect in [1] is -5.39%; in test [2], 13%; in test [3], 5.11%; in [4] it was 1.58%; in the test on Trypanosoma cruzi, 6.95%; in [5], 0.21%. In addition, the Percent Effect in [6] is 17.1%; in the test filed under Homo sapiens, 9%; in test [7] it was 9.52%; in test [8], 21.2%; in test [9] it was -7.9%.

On to `CCn1cc(CN2CCCn3nc(CCC(=O)NCCO)cc3C2)cn1`, for which the Percent Effect was -3.01% in test [1]; 5.2% in [2]; 13.5% in [3]; 4.51% in test [4]; -5.41% with Trypanosoma cruzi; 0% in test [5]. The Percent Effect in test [6] was 19.8%; in the test filed under Homo sapiens it was -0.55%; in test [7], 4.3%; in [8], 8.64%; in test [9], 0.629%.

For the molecule `Cc1noc(C)c1C(=O)NCC(O)c1ccc(F)cc1F` (stereo not given), the Percent Effect in test [1] was -3.08%; in test [2] it was 0%; in [3], -4.32%; in test [4] it was -2.42%; in the test on Trypanosoma cruzi it was -3.06%; in [5], 1.66%. Also, the Percent Effect in test [6] was 3.05%; in the test filed under Homo sapiens, 10.6%; in test [7] it was -3.96%; in [8], -6.1%; in test [9], 10.4%.

Regarding `O=C(NCCc1cccc(O)c1)NC1CCN(c2ccccc2)C1=O` (stereo not given), the Percent Effect was -7.43% in [1]; 0% in [2]; 2.02% in test [3]; -1.23% in test [4]; -2.82% in the test on Trypanosoma cruzi; 1.04% in test [5]. Moreover, the Percent Effect was 11.7% in test [6]; -6.77% in the test filed under Homo sapiens; -1.64% in test [7]; 1.24% in test [8]; -4.31% in test [9].

For `COCC(=O)NCCn1ccc2c(OC)cccc21`, the Percent Effect in test [1] is -0.301%; in [2], 17.3%; in [3], 0.941%; in [4], 6.9%; with Trypanosoma cruzi, 0.393%; in test [5] it was -3.7%. Besides, the Percent Effect in [6] is 10.5%; in the test filed under Homo sapiens it was 19.7%; in test [7], 6.35%; in [8], 15.4%; in test [9] it was -8%.

Regarding `COc1ccc(C(=O)N2Cc3c(Cn4ccnc4)nn(C)c3C2)cc1`, the Percent Effect in [1] was -2.78%; in test [2] it was 8%; in test [3], 5.76%; in test [4], -5.42%; in the test with Trypanosoma cruzi, 3.15%; in test [5], -1.63%. Further, the Percent Effect is 12.1% in test [6]; 7.14% in the test listed under Homo sapiens; 5.32% in test [7]; 11.5% in test [8]; -3.95% in test [9].
